Assay [1] concerns the target Cytochrome P450 3A7 (Homo sapiens) (UniProt P24462). As to the kind of experiment: Cytochrome P450 family 3 subfamily A member 7 (CYP3A7) small molecule antagonists: luciferase biochemical qHTS assay (AID 1963596). For activity change, negative = inhibition: % is set by controls: 0 for no effect and ±100 for the full control effect. Note: nearly all actives have a fitted effect of over 40% in size. The essentials: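 Compounds were screened in qHTS format for interference with CYP3A7 turnover of a proluciferin substrate. Reactions ran 1 h at room temperature after NADPH regeneration solution was added, then luciferin product was detected by luminescence.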
In general terms: In qHTS, concentration-response curves come from the screen itself.

A short description of assay [2]: Viability qHTS for spleen associated tyrosine kinase inhibitor (SYKi) drug resistant MV4-11 cells (AID 1963824). Note: nearly all actives have a fitted effect of over 35% in size. The essentials: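 SYK inhibitor-resistant MV4-11 AML cells, 500 per well, added to predispensed compounds and incubated 72 hr at 37 C, 5% CO2. Viability measured by CellTiter-Glo luminescence after 10 min at room temperature.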
A short description of assay [3]: Cellular viability qHTS for adrenocortical cancer (ACC) cell line SW-13 (AID 1963989).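 For activity (max response): cells grown in serum-free medium with ITS supplement; % is set by controls: 0 for no effect and ±100 for the full control effect.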 Note: nearly all actives have a fitted effect of over 65% in size. The note with it: SW-13 ACC cells viability, CellTiter-Glo, 48 h; activity (max response): hits give low values. A digest of the protocol: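 Viability was read as CellTiter-Glo luminescence after 48 h compound treatment (up to 46 uM final) of SW-13 cells grown serum-free; titration curves were fit with a four-parameter logistic model to give IC50 and efficacy.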

Assay [4] can be described thus: Cellular viability qHTS for adrenocortical cancer (ACC) cell line NCI-H295R (AID 1963990). Note: nearly all actives have a fitted effect of over 60% in size. A digest of the protocol:
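CellTiter-Glo ATP luminescence, read 48 h after compound addition, measured viability of NCI-H295R adrenocortical cells grown serum-free with ITS. Final concentrations spanned up to 46 uM. Data normalized to DMSO and doxorubicin, fitted for IC50 and maximal response.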

Assay [5] is described as follows: Quantitative highthroughput screen to assess conditional lethalithy of NOMO1 cells grown in RPMI1640 with untreated serum (RPMI+s) (AID 1963876).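 For Viability: 100% = DMSO wells and 0% = empty wells without cells.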 Note: nearly all actives have a fitted effect of over 35% in size. A digest of the protocol:
(§1)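 Each medium arm—HPLM with 10% dialyzed FBS, or RPMI1640 with 5 mM glucose and 10% untreated or dialyzed FBS—was screened against an 11-point, 3-fold compound titration for 48 h at 37 °C, with CellTiter-Glo luminescence as endpoint.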

Assay [6] is described as follows: Quantitative highthroughput screen to assess conditional lethalithy of NOMO1 cells grown in RPMI1640 with dialyzed fetal bovine serum (RPMI+ds) (AID 1963877).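 For Viability: series mostly up to about 46 µM; 100% = DMSO control wells and 0% = empty wells.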 Note: nearly all actives have a fitted effect of over 30% in size. The essentials: as §1
Assay [7] in a line: Quantitative highthroughput screen to assess conditional lethalithy of NOMO1 cells grown in Human Plasma-Like Medium with dialyzed fetal bovine serum (HPLM+ds) (AID 1963878).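 For Viability: 100% = DMSO wells and 0% = empty wells on each plate.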 Note: nearly all actives have a fitted effect of over 35% in size. The essentials: as §1
A short description of assay [8]: Quantitative highthroughput screen to assess conditional lethalithy of P12 Ichikawa cells grown in Human Plasma-Like Medium with dialyzed fetal bovine serum (HPLM+ds) (AID 1963879). For Viability: series mostly up to about 46 µM. Note: nearly all actives have a fitted effect of over 35% in size. Conditions: Potency: viability. A digest of the protocol: as §1
Assay [9] is described as follows: Quantitative highthroughput screen to assess conditional lethalithy of P12 Ichikawa cells grown in RPMI1640 with dialyzed fetal bovine serum (RPMI+ds) (AID 1963880).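 For Viability: 100% = DMSO wells and 0% = empty wells on each plate.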 Note: nearly all actives have a fitted effect of over 35% in size. Conditions: Potency: P12-Ichikawa viability. A digest of the protocol:
as §1

Assay [10] is described as follows: Quantitative highthroughput screen to assess conditional lethalithy of P12 Ichikawa cells grown in RPMI1640 with untreated serum (RPMI+s) (AID 1963881).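 For Viability: series mostly up to about 46 µM; 100% = DMSO wells and 0% = empty wells without cells.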 Note: nearly all actives have a fitted effect of over 35% in size. Conditions: Potency: viability. The essentials:
as §1

The nature of assay [11]: Quantitative highthroughput screen to assess conditional lethalithy of SEM cells grown in Human Plasma-Like Medium with dialyzed fetal bovine serum (HPLM+ds) (AID 1963882). For Viability: series mostly up to about 46 µM. Note: nearly all actives have a fitted effect of over 35% in size. A digest of the protocol:
as §1

A short description of assay [12]: Quantitative highthroughput screen to assess conditional lethalithy of SEM cells grown in RPMI1640 with unreated serum (RPMI+s) (AID 1963883).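 For Viability: 100% = DMSO wells and 0% = empty wells without cells.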 Note: nearly all actives have a fitted effect of over 35% in size. A digest of the protocol: as §1
A short description of assay [13]: Quantitative highthroughput screen to assess conditional lethalithy of SEM cells grown in RPMI1640 with dialyzed fetal bovine serum (RPMI+ds) (AID 1963884).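 For Viability: series mostly up to about 46 µM; 100% = DMSO control wells and 0% = empty wells without cells.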 Note: nearly all actives have a fitted effect of over 35% in size. The essentials:
as §1

Several values for one entry are separate records, joined by “and”; a condition that tells them apart may be missing. Equal entries are not always repeated. Records with an inconclusive call do not appear. Values without a mark were called inactive. Activity calls are given as the source filed them. Calls come from the whole dose curve; as a rule, active = well fitted curve in the direction sought with a large enough effect; inconclusive = small, poorly fitted or top-dose-only effect, or another doubt; inactive = no such curve, though single readings can be large; an effect the other way counts as inactive or inconclusive.
Potency is the fitted concentration of half-maximal effect.

Cytochrome P450 3A7 (Homo sapiens), sequence (P24462 whole entry, looked up): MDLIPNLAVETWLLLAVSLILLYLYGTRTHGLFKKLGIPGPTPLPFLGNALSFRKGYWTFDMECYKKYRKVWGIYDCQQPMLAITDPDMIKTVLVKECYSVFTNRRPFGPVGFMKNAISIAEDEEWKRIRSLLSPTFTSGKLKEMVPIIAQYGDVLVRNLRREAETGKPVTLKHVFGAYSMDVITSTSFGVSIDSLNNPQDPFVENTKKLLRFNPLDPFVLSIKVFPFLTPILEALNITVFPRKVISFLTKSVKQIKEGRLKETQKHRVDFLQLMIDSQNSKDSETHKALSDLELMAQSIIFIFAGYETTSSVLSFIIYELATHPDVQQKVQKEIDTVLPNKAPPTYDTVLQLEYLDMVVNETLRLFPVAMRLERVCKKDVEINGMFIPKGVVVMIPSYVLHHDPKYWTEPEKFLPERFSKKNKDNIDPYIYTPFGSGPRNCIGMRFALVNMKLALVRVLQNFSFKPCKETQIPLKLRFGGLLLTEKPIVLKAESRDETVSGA

Regarding `O=C(CCCl)NCc1ccccc1`, the Potency entry in assay [1], in [2] and in assay [4] was “inactive” throughout. Also, in assay [3], the activity (max response) is 9.65%.
On to `O=c1[nH]c(=O)n([C@H]2C[C@H](O)[C@@H](CO)O2)cc1I`, for which the Potency entry in assay [1] and in assay [4] was “inactive” each time. Also, in [2], the Potency was 5250 nM (active). Further, the activity (max response) in assay [3] is -5.04% and -11.6%.
Turning to `CNC(=O)c1c(I)c(NC(=O)CCCCC(=O)Nc2c(I)c(C(=O)O)c(I)c(C(=O)NC)c2I)c(I)c(C(=O)O)c1I`, the Potency result in assay [1], in assay [2] and in assay [4] was “inactive” in each case. Moreover, in assay [3], the activity (max response) was -7.54%.
For the molecule `C[C@@H]1CCO[C@H]2Cn3cc(C(=O)NCc4ccc(F)cc4F)c(=O)c(O)c3C(=O)N12`, the Potency result in assay [1], in assay [5], in [6], in assay [7], in assay [8] and in assay [9] was “inactive” each time. Besides, the Potency entry in assay [10], in assay [11], in [12] and in assay [13] was “inactive” each time.
Regarding `Nc1ncn([C@@H]2O[C@H](CO)[C@@H](O)[C@H]2O)c(=O)n1`, the Potency result in [1] and in assay [4] was “inactive” in each case. The Potency in assay [2] was 1660 nM (active).
For `CCCOC(=O)c1ccc(O)cc1`, the Potency result in [1] and in assay [4] was “inactive” in each case. Also, the Potency in assay [2] is 86.3 nM (active).
For `O=C1c2c(O)cccc2Cc2cccc(O)c21`, the Potency entry in [1], in assay [2] and in assay [4] was “inactive” each time. Besides, the activity (max response) in [3] is 5.31%.
Consider `NS(=O)(=O)c1ccc(Cl)c(S(N)(=O)=O)c1`, for which the Potency result in assay [1], in assay [2] and in assay [4] was “inactive” in each case. For the same molecule, the activity (max response) in assay [3] is -3.32%.
As for `CN1C(=O)CC(C)(c2ccccc2)C1=O` (stereo not drawn), the Potency entry in assay [1], in assay [2] and in assay [4] was “inactive” throughout. Moreover, the activity (max response) in assay [3] is -10.7%.
As to `O=c1[nH]c(=O)c2[nH]c(=O)[nH]c2[nH]1`, the activity change, negative = inhibition in assay [1] was 3.23% [at 11.5 µM]. In addition, the viability, % of control in assay [2] was 120% [at 9.25 µM]. Moreover, the Potency in [4] is 2660 nM (active).
In the case of `Cc1[nH]c(=O)c(C#N)cc1-c1ccc2nccn2c1`, the Potency result in assay [1], in [5], in assay [6], in [7], in assay [8] and in [9] was “inactive” in each case. Further, the Potency entry in assay [10], in assay [11], in assay [12], in assay [13] and in assay [4] was “inactive” each time. In addition, the activity (max response) in assay [3] is 11.7%.
For the molecule `NC(=O)CCCCC1CCSS1` (stereo not drawn), the Potency result in [1], in [2] and in [4] was “inactive” each time.
Take `Nc1ccc(S(=O)(=O)Nc2ncccn2)cc1`: the Potency result in [1], in assay [5], in assay [6], in assay [7], in assay [8] and in assay [9] was “inactive” each time. For the same molecule, the Potency result in assay [10], in assay [11], in assay [12] and in assay [13] was “inactive” each time.
In the case of `NS(=O)(=O)Cc1noc2ccccc12`, the Potency result in assay [1], in assay [2] and in assay [4] was “inactive” throughout. In addition, the activity (max response) in [3] was 1.85%.
In the case of `CC1(C)NC(=O)N(c2ccc([N+](=O)[O-])c(C(F)(F)F)c2)C1=O`, the Potency entry in assay [1], in assay [5], in assay [6], in assay [7], in assay [8] and in [9] was “inactive” each time. Further, the Potency result in assay [10], in [11], in assay [12], in assay [13] and in assay [4] was “inactive” each time. Besides, the activity (max response) in assay [3] was -3.44% and -9.93%.
Regarding `CC1(C)OC[C@@H](COC(=O)CCc2ccc(OC[C@@H](O)CNCCNC(=O)N3CCOCC3)cc2)O1`, the Potency result in [1], in [2] and in assay [4] was “inactive” each time.
Take `Oc1ccccc1C=NCc1ccccc1`: the Potency result in assay [1], in assay [2] and in assay [4] was “inactive” throughout.
In the case of `CCOc1ccc(C(=O)OCCN(CC)CC)cc1`, the Potency result in [1], in assay [2] and in assay [4] was “inactive” in each case. In addition, in assay [3], the activity (max response) is -4.6%.
As to `CCCCc1nc2cc(C=CC(=O)NO)ccc2n1CCN(CC)CC`, the Potency entry in [1] is “inactive”. The Potency was 4180 nM (active) in assay [5]; 6620 nM (active) in assay [6]; 4690 nM (active) in [7]; 2640 nM (active) in assay [8]; 2960 nM (active) in [9]; 2960 nM (active) in assay [10]. The results for the Potency in assay [11], in assay [12] and in assay [13] were 1870 nM (active), 2090 nM (active) and 2090 nM (active), respectively.
As to `CC[N+](C)(C)c1cccc(O)c1`, the Potency result in assay [1], in assay [2] and in [4] was “inactive” each time. The activity (max response) in assay [3] was 8.29%.
`[O-][n+]1cccc(/C(Cl)=N/OC[C@@H](O)CN2CCCCC2)c1`: the Potency result in [1], in [2] and in assay [4] was “inactive” each time. Also, the activity (max response) in [3] was 9.86%.
As for `CC(C)NC(=O)c1ccc(C=O)cc1`, the Potency entry in assay [1], in assay [2] and in [4] was “inactive” in each case. Further, the activity (max response) in [3] is 10.9%.
On to `CN[C@@H](C)C(=O)N[C@H](C(=O)N1CCC[C@H]1c1nc(C(=O)c2ccc(F)cc2)cs1)C1CCCCC1`, for which the Potency in assay [1] was 14100 nM (active); in [2], 1050 nM (active). In addition, in [3], the activity (max response) was -7.41%. The Potency result in assay [4] is “inactive”.
In the case of `Clc1ccccc1-c1nc(-c2ccncc2)no1`, the Potency entry in assay [1] and in assay [4] was “inactive” each time. Moreover, the Potency in assay [2] is 11900 nM (active). In addition, the activity (max response) in [3] is -7.1%.
For the molecule `CCOc1ccccc1C(N)=O`, the Potency result in [1] and in [4] was “inactive” throughout. In addition, in [2], the Potency is 9440 nM (active). Besides, the activity (max response) in [3] is 2.11%.
Regarding `COC(=O)c1nc(Cl)c(Cl)nc1N`, in assay [1], the Potency entry is “inactive”. Further, the Potency in [2] is 596 nM (active); in assay [3], 8200 nM (active); in assay [4] it was 103 nM (active).
`CCN(CC)CC#CCOC(=O)C(O)(c1ccccc1)C1CCCCC1` (stereo not drawn): the Potency result in assay [1], in assay [5], in assay [6], in assay [7], in [8] and in assay [9] was “inactive” throughout. For the same molecule, the Potency entry in assay [10], in assay [11] and in assay [13] was “inactive” throughout.
For the molecule `O=c1c(-c2ccc(O)cc2)coc2cc(OC3O[C@H](CO)[C@H](O)[C@H](O)[C@H]3O)cc(O)c12` (stereo partly drawn), the Potency entry in [1], in assay [5], in assay [6], in assay [7], in assay [8] and in assay [9] was “inactive” throughout. The Potency result in assay [10], in assay [11], in assay [12] and in assay [13] was “inactive” throughout.
Consider `CN1CCN(c2c(F)cc3c(=O)c(C(=O)O)cn4c3c2SCC4)CC1`, for which the Potency entry in assay [1] was “inactive”. Further, in [3], the activity (max response) is -3.92%.

The values above are taken from PubChem BioAssay (NCATS).
